Data as given in PubChem BioAssay.
Records with an inconclusive call do not appear. The source made the active and inactive calls. Unless noted, how the calls were made is not given here.

Columns and labels:
[1] = rapamycin-like changes in RPL19A-GFP expression – cell-based, S. cerevisiae, multiplex flow cytometry, primary screen (AID 1862; in the data active means percent of DMSO control GFP below about 86%;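 further: lower values mimic rapamycin by blocking the RPL19A rise seen in DMSO cells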); conditions: S. cerevisiae RPL19A-GFP strain, flow cytometry fluorescence, 3 h; at 10 µM; stronger effect = lower value
[2] = TOR pathway GLN3 branch reporter MEP2-GFP changes – S. cerevisiae, multiplex flow cytometry, primary screen (AID 1867;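 active means GFP response, as percent of the DMSO control, above the screen-wide mean plus 3 SD, about 139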;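 further: median GFP channel fluorescence of barcode-gated MEP2-GFP cells measured by flow cytometry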); conditions: S. cerevisiae MEP2-GFP strain, 3 h, at 10 µM, stronger effect = higher value
[3] = TOR pathway RTG branch CIT2 reporter changes – S. cerevisiae, GFP fusion, multiplex flow cytometry, primary screen (AID 1870;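 active means percent response above a set limit, the screen-wide mean plus 3 SD, cut at about 130% in these data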;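 further: barcoded CIT2-GFP strain pooled with four other GFP strains with rapamycin as positive control; median GFP fluorescence per well over plate mean of DMSO wells so 100% = DMSO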); conditions: S. cerevisiae CIT2-GFP expression, 3 h, at 10 µM, stronger effect = higher value
[4] = TOR pathway LAP4-GFP level changes – S. cerevisiae, multiplex flow cytometry, primary screen (AID 1873;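 active means GFP signal, as percent of the solvent control, above the screen mean plus 3 SD, about 149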); conditions: S. cerevisiae LAP4-GFP expression, 3 h, at 10 µM, stronger effect = higher value
[5] = reduced mouse 2C T cell binding to pMHC/ICAM-1 vesicles – MLPCN validation set, flow cytometry, LFA-1/ICAM-1 modulator project, pilot screen (AID 2523;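 active means response below a set limit, under 55% cells CD8-positive and vesicle-bound, and CD8 cells' 90th-percentile brightness under 279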;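 on vesicle binding response: mean PE anti-B7-1 fluorescence of CD8+ cells relative to row control; 100% = QL9-loaded vesicles with DMSO vehicle in the same plate row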); conditions: 2C mouse CD8+ T cells, at 7 µM, stronger effect = lower value; double positive events: measured here: CD8+/vesicle+ event percentage
[6] = biological target: Integrin beta-1 (Homo sapiens) + Integrin alpha-4 (Homo sapiens) (UniProt P13612+P05556); test: alpha4beta1 integrin LIBS antibody binding reduction – U937 cells, HUTS-21 mAb, flow cytometry, validation set, VLA-4 allosteric modulator project, pilot screen (AID 2674;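 active means inhibition above 50%, about 3 SD of the validation set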;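 further: antibody binding induced by the VLA-4 ligand LDV present at three times its Kd; 0% = LDV ligand with antibody and no compound and 100% = antibody without LDV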); conditions: HUTS-21 LIBS mAb binding, at 6.7 µM, stronger effect = higher value
Chain of Integrin beta-1 (Homo sapiens) + Integrin alpha-4 (Homo sapiens) (P05556 whole entry, looked up): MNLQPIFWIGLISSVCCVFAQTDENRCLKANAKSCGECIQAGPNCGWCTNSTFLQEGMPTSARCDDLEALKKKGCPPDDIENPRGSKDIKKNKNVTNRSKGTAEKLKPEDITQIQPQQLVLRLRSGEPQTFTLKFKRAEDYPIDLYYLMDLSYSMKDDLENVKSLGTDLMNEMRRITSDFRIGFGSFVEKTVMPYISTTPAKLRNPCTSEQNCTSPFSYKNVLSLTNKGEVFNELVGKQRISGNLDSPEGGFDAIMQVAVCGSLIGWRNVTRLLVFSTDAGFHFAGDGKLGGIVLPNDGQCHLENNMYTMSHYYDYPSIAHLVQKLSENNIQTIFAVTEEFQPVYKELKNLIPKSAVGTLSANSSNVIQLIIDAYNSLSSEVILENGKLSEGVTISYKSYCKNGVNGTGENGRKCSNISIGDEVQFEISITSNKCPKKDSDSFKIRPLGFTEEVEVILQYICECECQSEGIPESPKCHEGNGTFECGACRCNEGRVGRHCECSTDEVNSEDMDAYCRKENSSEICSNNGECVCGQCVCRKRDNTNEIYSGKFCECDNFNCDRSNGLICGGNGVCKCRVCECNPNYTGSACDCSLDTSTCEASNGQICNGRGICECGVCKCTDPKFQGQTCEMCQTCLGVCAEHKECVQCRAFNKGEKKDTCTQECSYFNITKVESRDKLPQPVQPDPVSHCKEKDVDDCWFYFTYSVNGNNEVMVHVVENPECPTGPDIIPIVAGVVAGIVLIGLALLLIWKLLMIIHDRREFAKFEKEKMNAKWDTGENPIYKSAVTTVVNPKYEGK
Chain of Integrin beta-1 (Homo sapiens) + Integrin alpha-4 (Homo sapiens) (P13612 whole entry, looked up): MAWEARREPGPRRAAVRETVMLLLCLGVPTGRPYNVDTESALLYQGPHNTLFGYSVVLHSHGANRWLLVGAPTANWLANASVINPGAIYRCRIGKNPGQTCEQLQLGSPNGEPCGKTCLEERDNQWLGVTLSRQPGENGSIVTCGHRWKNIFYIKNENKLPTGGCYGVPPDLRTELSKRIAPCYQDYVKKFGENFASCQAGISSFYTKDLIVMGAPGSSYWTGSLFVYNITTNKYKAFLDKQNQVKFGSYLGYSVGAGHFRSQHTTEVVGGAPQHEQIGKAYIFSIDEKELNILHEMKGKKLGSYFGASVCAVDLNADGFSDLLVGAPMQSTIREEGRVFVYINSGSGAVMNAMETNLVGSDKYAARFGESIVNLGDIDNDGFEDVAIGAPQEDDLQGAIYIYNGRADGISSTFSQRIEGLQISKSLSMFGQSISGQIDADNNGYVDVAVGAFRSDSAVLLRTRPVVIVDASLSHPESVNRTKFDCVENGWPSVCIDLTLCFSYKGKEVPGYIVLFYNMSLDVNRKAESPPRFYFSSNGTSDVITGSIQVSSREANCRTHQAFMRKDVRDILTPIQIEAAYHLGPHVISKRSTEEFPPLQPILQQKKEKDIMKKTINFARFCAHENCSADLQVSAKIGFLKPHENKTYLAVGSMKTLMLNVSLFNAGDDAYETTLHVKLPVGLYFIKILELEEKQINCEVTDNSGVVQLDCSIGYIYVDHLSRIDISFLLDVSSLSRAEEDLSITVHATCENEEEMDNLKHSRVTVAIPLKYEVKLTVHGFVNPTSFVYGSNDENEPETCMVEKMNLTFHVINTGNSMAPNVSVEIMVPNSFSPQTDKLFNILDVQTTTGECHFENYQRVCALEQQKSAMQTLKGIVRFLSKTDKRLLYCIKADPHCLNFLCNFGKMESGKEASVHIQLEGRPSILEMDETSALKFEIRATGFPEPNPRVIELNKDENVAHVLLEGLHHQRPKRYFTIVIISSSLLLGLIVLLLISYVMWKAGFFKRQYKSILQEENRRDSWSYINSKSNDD

[7] = calorie-restriction mimetic ROS inhibitors, yeast – validation compound set, pilot screen (AID 2706;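 active means superoxide response below 65% of plate, a cut near 3 SD across the whole screen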;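 further: yeast exposed to compound for one week at 30 degrees C before staining; 100% = mean of all compound wells on the same plate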); conditions: S. cerevisiae aging, superoxide DHE fluorescence; at 10 µM; stronger effect = lower value
[8] = biological target: Beta-adrenergic receptor kinase 1 (Homo sapiens) (UniProt P25098); test: GRK2 binders displacing RNA aptamer, biochemical, validation, human GRK2, bead flow cytometry (AID 488806;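 active means aptamer binding inhibition above 30%, about 3 SD of noise from non-fluorescent compounds; inactive means inhibition at or below 30%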); conditions: bead-bound GRK2, FAM-aptamer displacement, at 10 µM, stronger effect = higher value
Chain of Beta-adrenergic receptor kinase 1 (Homo sapiens) (P25098 whole entry, looked up): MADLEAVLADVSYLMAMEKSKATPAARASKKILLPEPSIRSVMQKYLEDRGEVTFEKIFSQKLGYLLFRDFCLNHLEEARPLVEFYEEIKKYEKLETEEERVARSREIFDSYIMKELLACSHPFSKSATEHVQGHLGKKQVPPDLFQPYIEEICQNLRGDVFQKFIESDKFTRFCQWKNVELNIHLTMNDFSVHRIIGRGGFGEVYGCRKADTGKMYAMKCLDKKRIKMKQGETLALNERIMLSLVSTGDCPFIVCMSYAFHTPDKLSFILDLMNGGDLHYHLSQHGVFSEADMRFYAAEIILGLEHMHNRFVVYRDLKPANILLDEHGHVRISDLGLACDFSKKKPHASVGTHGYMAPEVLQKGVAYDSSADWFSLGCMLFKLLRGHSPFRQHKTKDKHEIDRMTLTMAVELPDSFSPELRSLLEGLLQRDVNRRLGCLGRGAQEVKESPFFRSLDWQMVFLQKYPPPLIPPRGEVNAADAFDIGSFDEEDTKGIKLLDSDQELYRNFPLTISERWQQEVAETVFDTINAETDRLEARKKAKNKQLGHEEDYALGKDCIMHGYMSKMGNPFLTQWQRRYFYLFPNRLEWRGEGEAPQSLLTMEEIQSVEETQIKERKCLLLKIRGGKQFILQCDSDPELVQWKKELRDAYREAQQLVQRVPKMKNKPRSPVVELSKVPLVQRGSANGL

[9] = biological target: AP-2 complex subunit beta (Homo sapiens) (UniProt P63010); test: beta-arrestin/AP2 interaction blockers – biochemical, validation set, GST-AP2 beads, flow cytometry, pilot screen (AID 504541;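 active means inhibition above 54%, about 3 SD of non-fluorescent compounds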;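 further: AP2 carries R879A mutation and is captured from E. coli lysate; bead-bound FITC arrestin peptide fluorescence measuring arrestin peptide binding to AP2; 0% = DMSO wells and 100% = excess unlabeled arrestin peptide control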); conditions: FITC arrestin peptide, at 10 µM, stronger effect = higher value
[10] = cytosolic pH regulators acting via V-ATPase – S. cerevisiae, pHLuorin, HTS validation (AID 504600; in the data active means response above about 15%;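 further: plate controls were DMSO for no effect and reference compound for full effect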); conditions: V-ATPase proton transport, at 10 µM, stronger effect = higher value
[11] = system: anti-desmoglein-3 scFv antibody binding to human DSG3; test: blockers of pathogenic pemphigus antibody–desmoglein-3 binding – biochemical, validation compound set, bead-based, flow cytometry, pilot screen (AID 588368;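 active means binding below the plate cutoff, the plate median minus 3 SD, with a reading above zero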;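 further: signal is the median channel fluorescence of bead-bound GFP antibody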); conditions: Protein G beads, DSG3-Fc, scFv-GFP binding, at 10 µM, stronger effect = lower value
[12] = system: Botulinum neurotoxin type F light chain protease (Clostridium botulinum); test: Clostridium botulinum type F light chain protease inhibitors, microsphere substrate cleavage, validation (AID 588459); conditions: multiplex microsphere protease substrate cleavage assay, flow cytometry; at 10 µM; stronger effect = higher value
[13] = biological target: Botulinum neurotoxin type A (Clostridium botulinum) (UniProt P0DPI0); test: BoNT/A light chain protease inhibitors, biochemical, multiplex microsphere flow cytometry, validation set (AID 588460); conditions: at 10 µM, stronger effect = higher value
Chain of Botulinum neurotoxin type A (Clostridium botulinum) (P0DPI0 whole entry, looked up): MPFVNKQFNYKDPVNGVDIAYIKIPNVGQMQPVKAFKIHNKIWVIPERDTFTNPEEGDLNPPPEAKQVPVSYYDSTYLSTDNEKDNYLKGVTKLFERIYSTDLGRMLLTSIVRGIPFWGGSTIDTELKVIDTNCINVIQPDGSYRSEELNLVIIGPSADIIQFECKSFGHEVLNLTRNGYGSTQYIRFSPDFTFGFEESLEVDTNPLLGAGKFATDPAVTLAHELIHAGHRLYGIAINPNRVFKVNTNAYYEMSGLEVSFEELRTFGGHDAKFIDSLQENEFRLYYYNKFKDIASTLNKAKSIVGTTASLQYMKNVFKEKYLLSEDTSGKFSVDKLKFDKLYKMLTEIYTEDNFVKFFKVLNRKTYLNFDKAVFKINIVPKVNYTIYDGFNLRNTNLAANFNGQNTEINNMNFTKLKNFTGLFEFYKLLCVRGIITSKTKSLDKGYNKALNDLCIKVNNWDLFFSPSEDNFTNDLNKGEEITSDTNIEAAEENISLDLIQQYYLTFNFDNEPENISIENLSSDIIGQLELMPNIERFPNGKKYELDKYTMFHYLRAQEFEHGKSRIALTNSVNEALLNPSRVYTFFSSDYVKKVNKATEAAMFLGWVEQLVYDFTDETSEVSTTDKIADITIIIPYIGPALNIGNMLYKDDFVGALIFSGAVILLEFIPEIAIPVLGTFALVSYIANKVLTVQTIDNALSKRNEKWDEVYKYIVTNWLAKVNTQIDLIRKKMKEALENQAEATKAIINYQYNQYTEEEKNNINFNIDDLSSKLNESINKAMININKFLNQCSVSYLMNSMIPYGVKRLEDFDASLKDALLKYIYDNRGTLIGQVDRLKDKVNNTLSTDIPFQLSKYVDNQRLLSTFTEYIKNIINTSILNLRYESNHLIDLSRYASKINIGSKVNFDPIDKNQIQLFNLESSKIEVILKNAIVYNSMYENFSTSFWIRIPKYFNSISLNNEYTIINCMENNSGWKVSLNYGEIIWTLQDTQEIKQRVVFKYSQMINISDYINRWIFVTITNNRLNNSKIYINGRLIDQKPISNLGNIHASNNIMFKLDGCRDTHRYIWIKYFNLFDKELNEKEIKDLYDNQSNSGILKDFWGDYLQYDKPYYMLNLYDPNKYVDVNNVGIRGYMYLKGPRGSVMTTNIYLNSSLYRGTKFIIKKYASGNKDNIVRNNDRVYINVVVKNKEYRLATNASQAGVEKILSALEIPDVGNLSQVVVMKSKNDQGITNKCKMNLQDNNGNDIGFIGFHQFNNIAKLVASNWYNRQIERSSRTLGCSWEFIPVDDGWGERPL

[14] = biological target: Lethal factor (Bacillus anthracis) (UniProt P15917); test: Bacillus anthracis lethal factor inhibition, microsphere flow cytometry protease assay, validation at 10 µM (AID 588461); conditions: multiplex microsphere protease cleavage assay, stronger effect = higher value
[15] = Nile Red efflux blockade in pump-expressing yeast – validation compound set, multiplex, phenotypic, pilot screen (AID 588506;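 active means efflux inhibition above 0.42, the validation set average plus 4 SD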;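 further: Nile Red retained in cells so higher fluorescence means more efflux inhibition; 0 = negative control wells and 1 = enniatin B 25 µM full block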); conditions: S. cerevisiae pump-expressing triplex, Nile Red efflux flow cytometry; at 10 µM; stronger effect = higher value
[16] = biological target: ATP-binding cassette sub-family B member 6 (Homo sapiens) (UniProt Q9NP58); test: blockers of ABCB6-driven porphyrin uptake – K562-ABCB6 cells, flow cytometry, validation set, pilot screen (AID 588550;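 active means inhibition above the screen-wide mean plus 3 SD, about 51%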;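 further: 0% = DMSO wells and 100% = benzethonium chloride 70 µM positive control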); conditions: K562-ABCB6 porphyrin accumulation, 1 h, at 10 µM, stronger effect = higher value
Chain of ATP-binding cassette sub-family B member 6 (Homo sapiens) (Q9NP58 whole entry, looked up): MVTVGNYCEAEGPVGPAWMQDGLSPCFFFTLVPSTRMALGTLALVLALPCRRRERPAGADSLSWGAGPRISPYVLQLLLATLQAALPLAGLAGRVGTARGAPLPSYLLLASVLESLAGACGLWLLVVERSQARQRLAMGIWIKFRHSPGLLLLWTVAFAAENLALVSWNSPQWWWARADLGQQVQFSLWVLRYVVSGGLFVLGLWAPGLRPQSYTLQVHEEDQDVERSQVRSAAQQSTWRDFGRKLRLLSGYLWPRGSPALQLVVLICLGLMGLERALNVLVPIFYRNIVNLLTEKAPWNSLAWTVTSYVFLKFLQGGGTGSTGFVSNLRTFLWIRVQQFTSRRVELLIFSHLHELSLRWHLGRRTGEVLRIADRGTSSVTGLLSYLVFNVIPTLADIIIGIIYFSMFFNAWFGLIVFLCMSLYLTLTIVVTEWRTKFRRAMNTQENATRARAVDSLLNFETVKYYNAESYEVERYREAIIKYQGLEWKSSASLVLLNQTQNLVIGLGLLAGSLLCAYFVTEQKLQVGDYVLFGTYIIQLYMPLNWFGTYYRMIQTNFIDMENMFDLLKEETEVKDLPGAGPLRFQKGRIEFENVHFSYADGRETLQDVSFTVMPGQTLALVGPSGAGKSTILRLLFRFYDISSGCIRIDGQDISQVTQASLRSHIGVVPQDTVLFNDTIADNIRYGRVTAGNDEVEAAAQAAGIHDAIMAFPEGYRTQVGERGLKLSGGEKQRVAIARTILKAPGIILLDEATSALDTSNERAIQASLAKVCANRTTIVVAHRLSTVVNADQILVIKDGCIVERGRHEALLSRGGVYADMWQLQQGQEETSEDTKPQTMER

[17] = AML differentiation inducers, ER-HoxA9 marrow cells – cell-based, GFP/MAC1 double positive, flow cytometry, validation set, primary screen (AID 588685;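 active means differentiation response of at least 50%, scaled between solvent and reference control, from cells with both markers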;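 further: compound exposure lasts four days before antibody staining and flow analysis; 0% = DMSO wells and 100% = 5 µM fulvestrant positive control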); conditions: stronger effect = higher value

SMILES | percent of DMSO control GFP [1] | GFP response vs DMSO [2] | percent response of DMSO control [3] | GFP response vs DMSO [4] | double positive events [5] [%] | vesicle binding response [5] | inhibition [6] | superoxide response (% of plate) [7] | aptamer binding inhibition [8] | inhibition [9] | response [10] | binding (% of control) [11] | inhibition [12] | inhibition [13] | inhibition [14] | efflux inhibition (fraction of control) [15] | inhibition [16] | differentiation response [17]
Cc1ccc(/C=C2/C(=O)NC(=O)N(C)C2=O)cc1 | 97.4% (inactive) | 96.9% (inactive) | 95.9% (inactive) | 97.4% (inactive) | 53.7 | 135% (inactive) | 20.3% (inactive) | 101% (inactive) | 5% (inactive) | -0.14% (inactive) | -4.11% (inactive) | 97.8% (inactive) | 0.6% (inactive) | 1.8% (inactive) | 6.7% (inactive) | 0.22 (inactive) | 6% (inactive) | -0.2% (inactive)
S=C1NCCN1 | 99.1% (inactive) | 109% (inactive) | 97.9% (inactive) | 102% (inactive) | 65.7 | 186% (inactive) | 6.29% (inactive) | 98.2% (inactive) | 3% (inactive) | 24.8% (inactive) | -0.28% (inactive) | 98% (inactive) |  |  |  | 0.63 (active) | 14% (inactive) | -0.2% (inactive)
Cc1ccc2c(c1)C1CN(C)CCC1N2C(=O)Nc1cccc(Cl)c1 (configuration not stated) | 99.5% (inactive) | 102% (inactive) | 109% (inactive) | 95.4% (inactive) | 56.9 | 242% (inactive) | 30.5% (inactive) | 93.4% (inactive) | -3% (inactive) | 27.7% (inactive) | -6.89% (inactive) | 102% (inactive) | -0.9% (inactive) | -0.1% (inactive) | 0% (inactive) | -0.09 (inactive) | 4% (inactive) | -18% (inactive)
COc1ccc2c(c1)CC1(CN2C)C(=O)NC(=O)N(CCc2ccccc2)C1=O (configuration not stated) | 101% (inactive) | 98.3% (inactive) | 96.6% (inactive) | 88.1% (inactive) | 65.8 | 263% (inactive) | -3.57% (inactive) |  | -3% (inactive) | -4.29% (inactive) | 1.95% (inactive) | 104% (inactive) | 3.8% (inactive) | 1.1% (inactive) | -1.5% (inactive) | -0.07 (inactive) | 27% (inactive) | 27.6% (inactive)
NCCc1c[nH]c2ccc(F)cc12 | 98.2% (inactive) | 103% (inactive) | 107% (inactive) | 106% (inactive) | 59.2 | 77.4% (inactive) | 18.3% (inactive) | 93.9% (inactive) | -1% (inactive) |  | 6.8% (inactive) | 104% (inactive) | -3.3% (inactive) | -0.7% (inactive) | -4.9% (inactive) | -0.44 (inactive) | 2% (inactive) | 5.73% (inactive)
CN1C(=O)CN=C(c2ccc(Cl)cc2)c2cc(Cl)ccc21 | 99% (inactive) | 100% (inactive) | 95.4% (inactive) | 103% (inactive) | 62.8 | 174% (inactive) | 9.92% (inactive) |  | -1% (inactive) | -0.45% (inactive) | 4.65% (inactive) | 96.8% (inactive) | 3.6% (inactive) | 0.8% (inactive) | -3.5% (inactive) | 0.27 (inactive) | 7% (inactive) | 1.22% (inactive)
CCNC(=S)N(C)CCc1cc2c(c(OC)c1C=C1C(=O)N(C)C(=O)N(C)C1=O)OCO2 | 98.1% (inactive) | 95.9% (inactive) | 91% (inactive) | 96.4% (inactive) | 62.5 | 168% (inactive) | 15.6% (inactive) | 89.1% (inactive) | 4% (inactive) | 27.6% (inactive) | -7.44% (inactive) | 100% (inactive) | 1.8% (inactive) | 1.4% (inactive) | 1.3% (inactive) | -0.16 (inactive) | -16% (inactive) | 6.26% (inactive)
COc1ccc(OC)c(C(O)C(C)N)c1 (configuration not stated) | 103% (inactive) | 94.1% (inactive) | 95.4% (inactive) | 87.4% (inactive) | 59.9 | 41.1% (inactive) | 7.85% (inactive) |  | 0% (inactive) | -0.56% (inactive) | 1.5% (inactive) | 105% (inactive) | 2.2% (inactive) | 1.1% (inactive) | 3.1% (inactive) | 0.61 (active) | 10% (inactive) | 24.7% (inactive)
CN[C@H](C)[C@H](O)c1ccccc1 | 90.2% (inactive) | 131% (inactive) | 102% (inactive) | 87.5% (inactive) | 53.3 | 176% (inactive) | 8.4% (inactive) | 97.6% (inactive) | 4% (inactive) | 39.6% (inactive) | -4.76% (inactive) | 102% (inactive) |  |  |  | 0.27 (inactive) | 5% (inactive) | -0.82% (inactive)
